From PubChem BioAssay
AddAB inh: less growth of phage-infected E. coli with AddAB | E. coli expressing H. pylori AddAB, absorbance growth | inhibition, % at 11.9 µM | 330,000 tested, 0.29% active | AID 435030; in the data active = inhibition above about 12%;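 also: 0% = vehicle wells of infected cells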
Tat transport: blocks Tat-dependent protein export in E. coli | E. coli MC4100 TorA-mCherry Tat export, fluorescence | inhibition, % at 10 µM | 340,000 tested, 0.036% active | AID 488895;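 active = mean replicate inhibition at least 50% and at least half of replicates individually reaching 50%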;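 also: exported cargo escapes ClpAP degradation while cytoplasmic cargo is degraded and loses fluorescence; 0% = median of neutral control wells and 100% = median of NaSCN control wells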
E coli growth-1: blocks Escherichia coli growth; OD600, 23 h; active compounds read low; OD600 absorbance (test concentration not listed); AID 1053175; 330,000 tested, 0.21% active;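 active = OD600 absorbance below the run mean of sample wells minus 3.6 SD, in any replicate, cut at about 0.56 in these data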
phage Ecoli inh: E. coli growth loss with phage present. growth absorbance. inhibition, % at 11.9 µM. 360,000 tested, 0.26% active. AID 651602; in the data active = inhibition above about 11%
E coli growth-2: bacterial growth inhibition, counter-screen for AddAB inhibitors | E. coli V3065 growth, OD600 absorbance, 18 h | inhibition, % at 11.9 µM | 330,000 tested, 0.27% active;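 active = inhibition above the campaign's mean inhibition across all tested compounds plus 3 SD, cut at about 9.9% in these data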;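 also: uninfected addAB+ strain grown without phage in ampicillin broth; 0% = DMSO wells and 100% = ciprofloxacin 0.95 µg/ml wells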
RecBCD conf: growth loss of phage-infected V66 E. coli, RecBCD confirmation screen. shares compounds with phage Ecoli inh. E. coli V66 + T4 2- phage, growth OD. inhibition, % at 11.9 µM. 890 tested, 45% active. AID 651982;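 active = mean inhibition over triplicates exceeding the hit threshold derived in the original primary screen, cut at about 11% in these data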
Ecoli viability: bacterial viability inhibition counter-screen for RecBCD. E. coli viability, absorbance (OD) growth. 890 tested, 29% active. shares compounds with phage Ecoli inh. AID 651983. inhibition, % at 11.9 µM; in the data active = inhibition above about 20%;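 also: E. coli strain V66 grown with compound alone and no phage infection; 0% = bacteria with DMSO vehicle only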
AddAB counter: growth loss of phage-infected AddAB E. coli, RecBCD counter-screen; shares compounds with phage Ecoli inh; E. coli expressing H. pylori AddAB + T4 phage, OD growth; gene 2 mutant T4, recBCD-deleted host; inhibition, % at 11.9 µM; 890 tested, 45% active; AID 651984;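 active = mean inhibition above the solvent-only control wells' mean plus 3 SD, cut at about 22% in these data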;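 also: higher means less bacterial growth from phage killing when AddAB is blocked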
* hit, by the source's call; ? = inconclusive; . = not tested or not shown. The list is not random: actives were taken first. Their share in the collection is about 0.5%.

SMILES	AddAB inh	Tat transport	E coli growth-1	phage Ecoli inh	E coli growth-2	RecBCD conf	Ecoli viability	AddAB counter
O=C(COc1ccccc1Cl)Nc1nnc(S(=O)(=O)N2CCCC2)s1	1.4	2.8	0.772	36.2*	1.4	-2.1	-2.2	-1.3
COc1ccc(-c2nn(CCC(=O)O)cc2/C=N/NC(N)=S)cc1	-1.0	6.0	.	73.4*	-2.1	-0.7	-1.0	3.5
CC(C)Cn1c(SC(C)C(=O)NCC2CCCO2)nc2ccc(Cl)cc2c1=O (stereo not drawn)	1.7	1.2	0.7	3.5	1.4	.	.	.
Cn1nnnc1SCc1ccc(F)cc1	0.7	-0.8	0.664	19.9*	-1.1	-0.5	-0.4	-0.6
NC(=S)NN=Cc1nccc2c(C(F)(F)F)cccc12	.	.	.	16.5*	.	18.5*	21.0*	21.6*
COc1ccc2c(c1)C1C(CO2)C(c2ccccc2)[C@]2(C)C(=O)Nc3ccc(C)cc3C(=O)N12 (stereo partly drawn)	.	.	0.708	.	.	.	.	.
CCc1ccc(S(=O)(=O)NN=Cc2ccc([N+](=O)[O-])o2)cc1	.	.	0.524	.	.	.	.	.
Cc1cc(C)nc(SCC(=O)Nc2ccc(N3CCOCC3)cc2)n1	4.8	-1.8	0.679	2.7	0.8	.	.	.
COc1ccc(C=NNC(=S)SCN2C(=O)C3CCC(C)(C2=O)C3(C)C)cc1 (stereo not drawn)	.	.	0.715	.	.	.	.	.
O=C(c1ccco1)N1CCCN(Cc2nc(-c3ccc4c(c3)OCO4)no2)CC1	-1.7	3.8	0.677	14.9*	-0.2	1.1	1.4	-1.6
Cc1ccc(-c2nc3ccc([N+](=O)[O-])cc3[nH]2)cc1	7.5	0.5	0.534	4.7	3.2	.	.	.
Cc1c(Cl)sn(-c2ccc(Cl)cc2)c1=O	.	?	0.062*	97.7*	.	99.5*	99.9*	99.9*
Nc1ccc(Cn2ccc3c4c(N)nc(N)nc4ccc32)cc1	.	16.8	.	99.8*	.	103.2*	104.5*	104.9*
CC(OC(=O)c1cccc(-n2cnnn2)c1)C(=O)Nc1ccc(F)cc1Cl (stereo not drawn)	-1.7	-2.5	0.617	-0.4	-1.3	.	.	.
NC(=S)NN=Cc1cc(-c2cccc(N)c2)ccn1	.	.	.	21.2*	.	13.8*	16.0	31.7*
CC(C)(C)c1ccc(C(=O)C=[N+]=[N-])cc1	3.9	-2.2	0.684	2.5	1.2	.	.	.
O=C(COc1c(Br)cc(Br)c2cccnc12)N1CCCCC1	-4.2	-11.4	0.698	-4.9	-6.0	.	.	.
O=C1c2ccccc2C(=O)c2c1ccc(O)c2O	.	-0.7	.	15.0*	.	6.2	8.5	5.7
O=C(O)c1ccccc1O	2.8	11.4	0.702	4.1	0.5	.	.	.
O=C(/C=C/c1ccc(F)cc1)NC(=S)NNC(=O)c1cnccn1	3.5	-6.0	0.663	3.8	0.3	.	.	.
CCC(=O)NC(c1cc(Cl)c2cccnc2c1O)C1CC1 (stereo not drawn)	8.1	4.9	0.683	14.2*	10.9*	3.2	5.5	6.9
O=C(O)c1nn(CCSc2ccccc2F)c(=O)c2ccccc12	-1.1	-4.0	0.701	36.7*	0.1	-5.3	-5.5	-0.2
COc1ccc(OC)c(Nc2nc(-c3c(C)nc4ncccn34)cs2)c1	-2.7	-4.5	0.669	2.5	-1.1	.	.	.
COc1cccc(-c2cnc(C(O)c3cc(C)cc(C)c3)[nH]2)c1 (stereo not drawn)	.	.	.	13.4*	.	10.5	15.5	8.2
CCOc1ccc(NC(=O)Nc2ccc3nsnc3c2)cc1	5.0	-10.6	0.652	11.2*	2.5	5.4	5.5	-1.3
SMILES	AddAB inh	Tat transport	E coli growth-1	phage Ecoli inh	E coli growth-2	RecBCD conf	Ecoli viability	AddAB counter
COc1ccc(-c2ccc(OC)c(C3C4C=CCC(C)C4C(=O)N3Cc3ccccc3)c2)cc1 (stereo not drawn)	.	.	0.736	.	.	.	.	.
COc1cccc(-c2cnc(C(O)c3ccc(F)c(C)c3)[nH]2)c1 (stereo not drawn)	.	.	.	11.9*	.	6.0	9.2	2.8
O=[N+]([O-])c1ccc2nc(-c3ccc(Cl)cc3)[nH]c2c1	9.6	-1.3	0.556	11.1*	2.8	3.4	5.5	8.6
Cc1sc(NC(=O)CN2CCOCC2)nc1-c1ccc2c(c1)CCN2S(=O)(=O)c1ccccc1	-1.0	-2.7	0.661	-2.2	-2.2	.	.	.
COc1ccc(-n2c(C)nnc2SCC(=O)N2C(C)CCCC2C)cc1 (stereo not drawn)	-0.6	-5.0	0.661	0.6	-1.0	.	.	.
O=C(Nc1ccc(Cl)cc1)NN1CCCCCC1	.	6.4	0.622	2.9	.	.	.	.
C(=N\Nc1nncc2ccccc12)/c1ccccn1	9.0	-7.0	.	19.3*	10.2*	20.4*	27.1*	23.7*
O=c1cc(CSc2ccc([N+](=O)[O-])cc2)nc2sccn12	1.8	-10.0	0.677	5.2	-1.8	.	.	.
Oc1c(C(Nc2ccccn2)c2cccnc2)cc(Cl)c2cccnc12 (stereo not drawn)	11.8	2.3	0.675	17.5*	10.3*	1.9	4.9	17.3
c1ccc(C[C@H]2CNCCN2CC2CCCCC2)cc1	-2.1	-0.4	.	3.1	-1.6	.	.	.
Cc1nnc(SCC2=C(C(=O)O)N3C(=O)C(NC(=O)Cn4cnnn4)C3SC2)s1 (stereo not drawn)	-2.9	0.1	0.062*	99.8*	-0.9	103.5*	105.8*	0.9
Cn1ccsc1=NC(=O)c1ccc([N+](=O)[O-])o1	99.4*	11.6	0.0625*	100.2*	98.8*	99.3*	100.5*	101.3*
COc1ccc(C2C(C#N)=C(N)OC3=C2C(=O)CC(C)(C)C3)cc1Cn1cc([N+](=O)[O-])cn1 (stereo not drawn)	0.2	0.5	0.73	4.3	-0.8	.	.	.
CC(=O)NC(c1cc(Cl)c2cccnc2c1O)C1CC1 (stereo not drawn)	-0.5	-0.4	0.683	6.4	2.9	.	.	.
CC(NC(=O)Nc1cccc([N+](=O)[O-])c1)(C(F)(F)F)C(F)(F)F	3.7	-10.6	0.626	13.9*	-0.1	6.5	7.4	5.5
Cc1ccnc2c1ccc1ccccc12	2.1	-0.3	0.605	2.8	1.5	.	.	.
